# Assays:
# Experiment in all cases: DAPPL (digital affinity profiling via proximity ligation, sequencing); 10 mM Tris-HCl pH 7.5, 50 mM NaCl, 1 mM DTT, 4% glycerol, room temperature, 30 min; GST-TFs on glutathione beads, 16-mer random dsDNA library, 0.1% formaldehyde crosslink after washing; high values mean tight binding
# Conditions in all cases: protein: recombinant; tags: N-terminal GST; dsDNA, one strand shown
# ELK1 = target: T1, ELK1 (Homo sapiens, UniProt P19419 1-428)
# T1 sequence: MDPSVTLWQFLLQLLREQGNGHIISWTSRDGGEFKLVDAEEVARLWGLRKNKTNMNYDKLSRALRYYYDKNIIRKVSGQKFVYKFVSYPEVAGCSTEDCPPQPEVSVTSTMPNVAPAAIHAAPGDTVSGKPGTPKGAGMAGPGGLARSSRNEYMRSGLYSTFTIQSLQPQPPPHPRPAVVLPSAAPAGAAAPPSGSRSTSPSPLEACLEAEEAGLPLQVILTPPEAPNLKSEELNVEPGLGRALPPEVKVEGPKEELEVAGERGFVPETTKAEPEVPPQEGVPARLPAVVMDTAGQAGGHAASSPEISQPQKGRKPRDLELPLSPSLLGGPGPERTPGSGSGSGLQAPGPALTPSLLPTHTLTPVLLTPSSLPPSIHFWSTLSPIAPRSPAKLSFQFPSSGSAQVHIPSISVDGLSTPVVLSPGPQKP
# In short: (§1)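 Pools were built from human transcription factors expressed in yeast as GST fusions, captured on glutathione beads and DNA-barcoded, along with a tag-only sample. Incubation with 200 nmole of a 16-mer random double-stranded DNA library lasted 30 min at room temperature in Tris/NaCl/DTT/glycerol buffer, and was followed by washing, 0.1% formaldehyde crosslinking, proximity ligation, PCR amplification and Illumina NextSeq500 sequencing. Binding signal is the quotient of each hexamer's read frequency for a factor and its frequency for the tag-only sample.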
# GABPA = target: T2, GABPA (Homo sapiens, UniProt Q06546 1-454)
# T2 sequence: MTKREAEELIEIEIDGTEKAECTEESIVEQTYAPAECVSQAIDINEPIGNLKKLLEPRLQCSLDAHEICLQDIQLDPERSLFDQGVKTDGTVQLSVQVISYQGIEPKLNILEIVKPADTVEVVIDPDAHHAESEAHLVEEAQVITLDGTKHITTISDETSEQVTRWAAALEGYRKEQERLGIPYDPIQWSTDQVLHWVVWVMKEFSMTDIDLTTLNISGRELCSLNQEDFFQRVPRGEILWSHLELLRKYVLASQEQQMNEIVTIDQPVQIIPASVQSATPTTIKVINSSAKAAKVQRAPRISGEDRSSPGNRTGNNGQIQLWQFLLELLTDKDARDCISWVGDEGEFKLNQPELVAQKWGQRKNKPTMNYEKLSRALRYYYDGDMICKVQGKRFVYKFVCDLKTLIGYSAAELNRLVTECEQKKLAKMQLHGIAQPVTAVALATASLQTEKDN
# In short: as §1
# ERG = target: T3, ERG (Homo sapiens, UniProt P11308 1-479)
# T3 sequence: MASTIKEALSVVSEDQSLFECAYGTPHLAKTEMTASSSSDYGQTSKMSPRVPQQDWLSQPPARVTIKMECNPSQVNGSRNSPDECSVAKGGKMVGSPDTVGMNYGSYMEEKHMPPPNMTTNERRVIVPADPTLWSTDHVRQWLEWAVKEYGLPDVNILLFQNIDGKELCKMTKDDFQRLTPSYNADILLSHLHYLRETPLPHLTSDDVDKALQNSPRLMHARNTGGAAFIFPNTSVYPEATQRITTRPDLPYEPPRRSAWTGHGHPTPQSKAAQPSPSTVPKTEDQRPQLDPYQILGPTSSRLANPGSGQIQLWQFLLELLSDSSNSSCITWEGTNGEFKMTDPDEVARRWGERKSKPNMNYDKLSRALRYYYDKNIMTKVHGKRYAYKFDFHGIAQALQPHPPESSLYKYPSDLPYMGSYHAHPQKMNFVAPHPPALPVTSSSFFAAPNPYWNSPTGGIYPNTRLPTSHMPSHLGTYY
# In short: as §1
# ELF1 = ELF1 (Homo sapiens, UniProt P32519 1-619)
# Sequence of ELF1 (P32519 whole entry): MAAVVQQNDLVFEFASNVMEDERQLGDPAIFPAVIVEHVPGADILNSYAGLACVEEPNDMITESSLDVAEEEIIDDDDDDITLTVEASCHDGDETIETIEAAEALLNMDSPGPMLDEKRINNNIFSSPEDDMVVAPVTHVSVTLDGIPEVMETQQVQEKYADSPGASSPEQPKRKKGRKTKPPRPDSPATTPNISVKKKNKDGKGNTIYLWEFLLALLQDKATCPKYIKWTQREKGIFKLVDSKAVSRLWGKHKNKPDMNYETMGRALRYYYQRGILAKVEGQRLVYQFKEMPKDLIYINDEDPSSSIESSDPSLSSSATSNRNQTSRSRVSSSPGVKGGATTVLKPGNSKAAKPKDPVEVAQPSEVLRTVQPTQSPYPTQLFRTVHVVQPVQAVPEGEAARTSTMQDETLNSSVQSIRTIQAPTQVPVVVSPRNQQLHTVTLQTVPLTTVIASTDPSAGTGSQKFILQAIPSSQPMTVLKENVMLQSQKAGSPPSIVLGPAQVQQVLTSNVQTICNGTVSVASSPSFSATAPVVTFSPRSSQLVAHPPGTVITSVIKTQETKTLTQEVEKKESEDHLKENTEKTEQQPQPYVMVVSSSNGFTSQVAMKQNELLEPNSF
# In short: as §1
# EHF = target: T4, EHF (Homo sapiens, UniProt Q9NZC4 1-300)
# T4 sequence: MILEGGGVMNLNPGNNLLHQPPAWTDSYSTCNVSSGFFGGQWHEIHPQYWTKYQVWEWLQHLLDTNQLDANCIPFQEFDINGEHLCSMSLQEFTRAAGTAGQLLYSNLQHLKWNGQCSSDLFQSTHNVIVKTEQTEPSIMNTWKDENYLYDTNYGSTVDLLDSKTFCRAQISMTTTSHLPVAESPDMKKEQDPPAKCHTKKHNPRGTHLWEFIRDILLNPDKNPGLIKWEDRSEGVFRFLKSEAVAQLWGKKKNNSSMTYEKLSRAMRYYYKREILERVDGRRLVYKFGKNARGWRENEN
# In short: as §1
# SPIB = SPIB (Homo sapiens, UniProt Q01892 1-262)
# Sequence of SPIB (Q01892 whole entry): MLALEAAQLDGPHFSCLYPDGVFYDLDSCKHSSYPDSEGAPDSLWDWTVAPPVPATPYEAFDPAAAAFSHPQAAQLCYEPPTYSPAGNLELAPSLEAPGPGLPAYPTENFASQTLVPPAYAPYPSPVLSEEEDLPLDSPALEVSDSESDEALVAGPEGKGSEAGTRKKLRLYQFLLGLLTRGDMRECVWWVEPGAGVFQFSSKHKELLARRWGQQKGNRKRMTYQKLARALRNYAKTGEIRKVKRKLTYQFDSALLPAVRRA
# In short: as §1
# ETV5 = ETV5 (Homo sapiens, UniProt P41161 1-510)
# Sequence of ETV5 (P41161 whole entry): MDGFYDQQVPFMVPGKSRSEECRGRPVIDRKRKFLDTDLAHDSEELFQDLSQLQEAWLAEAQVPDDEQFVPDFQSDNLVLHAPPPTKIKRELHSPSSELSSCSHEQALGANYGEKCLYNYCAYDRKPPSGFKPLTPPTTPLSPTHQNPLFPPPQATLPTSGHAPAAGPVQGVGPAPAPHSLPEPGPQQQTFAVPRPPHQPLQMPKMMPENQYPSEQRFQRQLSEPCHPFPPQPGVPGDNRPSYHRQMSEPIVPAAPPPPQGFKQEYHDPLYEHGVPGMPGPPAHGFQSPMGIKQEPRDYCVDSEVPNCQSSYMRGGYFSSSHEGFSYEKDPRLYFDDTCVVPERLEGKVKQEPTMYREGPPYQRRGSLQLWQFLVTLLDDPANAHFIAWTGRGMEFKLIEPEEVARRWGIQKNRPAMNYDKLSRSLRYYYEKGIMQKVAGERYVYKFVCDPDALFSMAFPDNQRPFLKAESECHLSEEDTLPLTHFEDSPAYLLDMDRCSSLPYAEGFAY
# In short: as §1
# ELF4 = ELF4 (Homo sapiens, UniProt Q99607 1-663)
# Sequence of ELF4 (Q99607 whole entry): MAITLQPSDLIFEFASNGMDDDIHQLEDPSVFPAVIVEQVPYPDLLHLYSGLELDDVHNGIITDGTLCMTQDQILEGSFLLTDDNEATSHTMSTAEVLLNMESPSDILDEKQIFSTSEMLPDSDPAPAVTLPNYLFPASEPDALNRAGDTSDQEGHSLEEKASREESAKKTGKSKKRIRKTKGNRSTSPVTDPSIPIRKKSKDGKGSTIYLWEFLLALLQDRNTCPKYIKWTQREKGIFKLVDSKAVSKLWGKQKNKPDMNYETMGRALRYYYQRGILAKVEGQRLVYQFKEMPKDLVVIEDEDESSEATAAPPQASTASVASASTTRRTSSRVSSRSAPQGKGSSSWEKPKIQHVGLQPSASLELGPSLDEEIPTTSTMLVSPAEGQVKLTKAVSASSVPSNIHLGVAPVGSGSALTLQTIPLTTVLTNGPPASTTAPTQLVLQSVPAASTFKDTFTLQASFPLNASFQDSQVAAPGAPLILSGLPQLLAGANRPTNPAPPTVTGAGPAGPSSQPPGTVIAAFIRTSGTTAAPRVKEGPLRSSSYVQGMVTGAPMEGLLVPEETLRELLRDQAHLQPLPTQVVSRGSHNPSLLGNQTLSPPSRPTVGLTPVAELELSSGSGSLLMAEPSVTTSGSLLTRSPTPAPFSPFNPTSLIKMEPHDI
# In short: as §1
# ELK4 = target: T5, ELK4 (Homo sapiens, UniProt P28324-2 1-405)
# T5 sequence: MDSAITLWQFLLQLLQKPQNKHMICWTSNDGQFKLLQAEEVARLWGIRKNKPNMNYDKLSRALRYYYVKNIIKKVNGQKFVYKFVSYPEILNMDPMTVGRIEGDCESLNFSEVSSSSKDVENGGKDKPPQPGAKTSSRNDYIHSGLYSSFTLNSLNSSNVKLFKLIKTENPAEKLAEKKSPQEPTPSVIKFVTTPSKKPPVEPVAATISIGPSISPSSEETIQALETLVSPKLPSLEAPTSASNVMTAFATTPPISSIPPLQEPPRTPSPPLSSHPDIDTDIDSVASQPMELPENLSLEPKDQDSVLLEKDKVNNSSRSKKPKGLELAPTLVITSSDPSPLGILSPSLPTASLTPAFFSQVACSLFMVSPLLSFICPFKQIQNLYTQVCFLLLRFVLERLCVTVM
# In short: as §1
# ETV2 = target: T6, ETV2 (Homo sapiens, UniProt O00321 1-342)
# T6 sequence: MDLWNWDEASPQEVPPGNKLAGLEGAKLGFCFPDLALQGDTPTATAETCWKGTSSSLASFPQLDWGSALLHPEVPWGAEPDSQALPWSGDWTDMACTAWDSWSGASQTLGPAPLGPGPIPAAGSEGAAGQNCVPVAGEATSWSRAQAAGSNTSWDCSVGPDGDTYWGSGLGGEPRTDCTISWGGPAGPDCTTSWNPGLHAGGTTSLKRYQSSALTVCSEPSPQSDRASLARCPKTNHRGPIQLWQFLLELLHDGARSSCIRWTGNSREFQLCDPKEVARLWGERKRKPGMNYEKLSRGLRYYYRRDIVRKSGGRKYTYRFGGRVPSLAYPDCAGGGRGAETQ
# In short: as §1
# ELF3 = target: T7, ELF3 (Homo sapiens, UniProt P78545 1-371)
# T7 sequence: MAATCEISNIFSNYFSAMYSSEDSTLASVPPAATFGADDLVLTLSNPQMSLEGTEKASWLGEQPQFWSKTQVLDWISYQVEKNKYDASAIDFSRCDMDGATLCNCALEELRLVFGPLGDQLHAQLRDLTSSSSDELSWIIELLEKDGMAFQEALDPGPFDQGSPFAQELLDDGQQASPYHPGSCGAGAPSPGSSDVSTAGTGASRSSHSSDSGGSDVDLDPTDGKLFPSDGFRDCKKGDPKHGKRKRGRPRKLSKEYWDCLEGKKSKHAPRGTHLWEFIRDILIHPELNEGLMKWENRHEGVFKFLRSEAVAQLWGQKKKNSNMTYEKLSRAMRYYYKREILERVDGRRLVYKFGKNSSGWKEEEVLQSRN
# In short: as §1
# ETV1 = ETV1 (Homo sapiens, UniProt P50549 1-477)
# Sequence of ETV1 (P50549 whole entry): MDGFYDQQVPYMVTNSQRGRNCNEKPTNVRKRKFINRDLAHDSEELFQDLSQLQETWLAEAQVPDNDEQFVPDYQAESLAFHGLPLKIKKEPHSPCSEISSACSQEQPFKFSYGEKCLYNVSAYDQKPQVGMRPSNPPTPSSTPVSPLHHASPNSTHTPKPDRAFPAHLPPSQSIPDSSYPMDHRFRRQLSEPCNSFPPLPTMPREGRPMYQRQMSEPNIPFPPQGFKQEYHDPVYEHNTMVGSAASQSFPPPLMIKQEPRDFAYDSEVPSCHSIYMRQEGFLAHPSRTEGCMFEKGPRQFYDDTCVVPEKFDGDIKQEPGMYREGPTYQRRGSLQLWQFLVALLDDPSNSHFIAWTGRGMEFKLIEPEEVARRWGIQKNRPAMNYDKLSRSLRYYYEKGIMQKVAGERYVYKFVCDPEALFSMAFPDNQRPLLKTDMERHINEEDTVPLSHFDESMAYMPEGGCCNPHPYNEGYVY
# In short: as §1
# ERF = target: T8, ERF (Homo sapiens, UniProt P50548 1-548)
# T8 sequence: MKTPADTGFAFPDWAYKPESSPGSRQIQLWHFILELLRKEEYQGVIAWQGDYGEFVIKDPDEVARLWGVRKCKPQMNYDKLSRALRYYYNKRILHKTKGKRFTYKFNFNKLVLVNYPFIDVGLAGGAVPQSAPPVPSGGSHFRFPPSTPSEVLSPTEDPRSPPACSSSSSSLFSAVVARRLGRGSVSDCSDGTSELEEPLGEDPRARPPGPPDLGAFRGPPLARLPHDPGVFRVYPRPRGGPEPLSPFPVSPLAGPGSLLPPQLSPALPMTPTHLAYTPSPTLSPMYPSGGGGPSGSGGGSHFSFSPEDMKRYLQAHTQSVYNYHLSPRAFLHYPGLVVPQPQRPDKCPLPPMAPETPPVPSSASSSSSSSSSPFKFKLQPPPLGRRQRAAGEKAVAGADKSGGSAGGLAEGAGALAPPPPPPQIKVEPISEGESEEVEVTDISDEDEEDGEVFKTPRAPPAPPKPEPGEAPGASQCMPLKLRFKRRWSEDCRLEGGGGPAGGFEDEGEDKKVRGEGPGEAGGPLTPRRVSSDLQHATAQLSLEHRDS
# In short: as §1
# ETV3L = target: T9, ETV3L (Homo sapiens, UniProt Q6ZN32 1-361)
# T9 sequence: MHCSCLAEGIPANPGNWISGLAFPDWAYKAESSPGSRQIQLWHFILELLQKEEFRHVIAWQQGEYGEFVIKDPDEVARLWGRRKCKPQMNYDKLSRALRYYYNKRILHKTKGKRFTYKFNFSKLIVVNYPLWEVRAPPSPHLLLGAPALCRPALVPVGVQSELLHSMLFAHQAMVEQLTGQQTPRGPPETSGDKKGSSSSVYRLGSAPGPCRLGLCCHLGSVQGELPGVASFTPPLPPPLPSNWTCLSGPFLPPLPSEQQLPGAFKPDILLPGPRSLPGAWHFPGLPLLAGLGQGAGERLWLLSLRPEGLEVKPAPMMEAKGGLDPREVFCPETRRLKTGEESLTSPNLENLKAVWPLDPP
# In short: as §1
# ETS2 = target: T10, ETS2 (Homo sapiens, UniProt P15036 1-469)
# T10 sequence: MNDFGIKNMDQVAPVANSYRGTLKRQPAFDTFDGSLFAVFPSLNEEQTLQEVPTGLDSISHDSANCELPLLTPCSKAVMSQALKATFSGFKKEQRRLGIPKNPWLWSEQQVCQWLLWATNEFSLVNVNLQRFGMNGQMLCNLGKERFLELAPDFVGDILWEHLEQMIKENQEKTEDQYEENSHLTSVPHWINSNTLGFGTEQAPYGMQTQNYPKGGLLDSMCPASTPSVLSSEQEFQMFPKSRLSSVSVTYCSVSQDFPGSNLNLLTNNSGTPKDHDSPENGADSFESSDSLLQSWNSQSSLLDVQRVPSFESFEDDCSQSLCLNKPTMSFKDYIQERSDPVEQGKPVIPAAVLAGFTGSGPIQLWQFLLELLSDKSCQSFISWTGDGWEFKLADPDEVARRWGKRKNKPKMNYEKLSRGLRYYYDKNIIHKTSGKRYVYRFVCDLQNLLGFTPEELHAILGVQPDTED
# In short: as §1
# SPDEF = target: T11, SPDEF (Homo sapiens, UniProt O95238 1-335)
# T11 sequence: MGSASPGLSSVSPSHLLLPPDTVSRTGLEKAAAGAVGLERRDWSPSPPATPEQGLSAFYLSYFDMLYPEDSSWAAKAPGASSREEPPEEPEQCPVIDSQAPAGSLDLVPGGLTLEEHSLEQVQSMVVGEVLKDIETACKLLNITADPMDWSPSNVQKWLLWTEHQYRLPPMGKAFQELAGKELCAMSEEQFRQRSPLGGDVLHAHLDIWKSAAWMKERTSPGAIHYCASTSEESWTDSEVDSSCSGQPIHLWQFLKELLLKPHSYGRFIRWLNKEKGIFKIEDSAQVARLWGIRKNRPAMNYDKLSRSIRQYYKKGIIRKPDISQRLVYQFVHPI
# In short: as §1
# ETV7 = target: T12, ETV7 (Homo sapiens, UniProt Q9Y603 1-341)
# T12 sequence: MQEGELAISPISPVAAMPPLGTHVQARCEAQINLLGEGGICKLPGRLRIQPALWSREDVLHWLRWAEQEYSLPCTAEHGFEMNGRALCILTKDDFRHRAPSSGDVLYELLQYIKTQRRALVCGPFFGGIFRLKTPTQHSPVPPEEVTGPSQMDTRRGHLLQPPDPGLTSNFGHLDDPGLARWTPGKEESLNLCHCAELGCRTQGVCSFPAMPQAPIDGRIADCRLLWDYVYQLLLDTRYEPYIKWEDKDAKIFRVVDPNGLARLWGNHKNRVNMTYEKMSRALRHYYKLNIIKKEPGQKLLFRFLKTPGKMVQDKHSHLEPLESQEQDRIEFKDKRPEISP
# In short: as §1
# ETV3 = target: T13, ETV3 (Homo sapiens, UniProt P41162-2 1-143)
# T13 sequence: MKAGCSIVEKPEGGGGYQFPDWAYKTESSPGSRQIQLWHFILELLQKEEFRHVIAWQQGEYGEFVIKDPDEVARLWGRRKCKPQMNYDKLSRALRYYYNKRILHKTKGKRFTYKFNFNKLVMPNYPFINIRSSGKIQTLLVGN
# In short: as §1
# ETV6 = ETV6 (Homo sapiens, UniProt P41212 1-452)
# Sequence of ETV6 (P41212 whole entry): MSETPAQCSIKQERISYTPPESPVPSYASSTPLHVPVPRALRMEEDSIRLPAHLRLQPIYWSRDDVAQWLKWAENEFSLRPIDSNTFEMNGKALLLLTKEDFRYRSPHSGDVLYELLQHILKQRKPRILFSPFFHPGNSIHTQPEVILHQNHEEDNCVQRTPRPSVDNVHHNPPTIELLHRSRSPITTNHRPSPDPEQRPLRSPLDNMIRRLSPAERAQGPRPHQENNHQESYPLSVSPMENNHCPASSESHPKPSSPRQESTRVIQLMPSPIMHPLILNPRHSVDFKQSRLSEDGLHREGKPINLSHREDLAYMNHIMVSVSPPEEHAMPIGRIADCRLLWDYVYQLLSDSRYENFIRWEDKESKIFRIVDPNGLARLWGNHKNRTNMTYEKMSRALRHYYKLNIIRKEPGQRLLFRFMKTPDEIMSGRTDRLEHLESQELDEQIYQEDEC
# In short: as §1
sequence,measurement,setting,value
TATGTC,binding signal,ELK1,"1.05 fold enrichment (6-mer frequency, TF over GST control)"
same,binding signal,GABPA,"1.17 fold enrichment (6-mer frequency, TF over GST control)"
same,binding signal,ERG,"1.08 fold enrichment (6-mer frequency, TF over GST control)"
same,binding signal,ELF1,"1.11 fold enrichment (6-mer frequency, TF over GST control)"
same,binding signal,EHF,"1.02 fold enrichment (6-mer frequency, TF over GST control)"
same,binding signal,SPIB,"1.16 fold enrichment (6-mer frequency, TF over GST control)"
same,binding signal,ETV5,"1.07 fold enrichment (6-mer frequency, TF over GST control)"
same,binding signal,ELF4,"1.14 fold enrichment (6-mer frequency, TF over GST control)"
same,binding signal,ELK4,"1.05 fold enrichment (6-mer frequency, TF over GST control)"
same,binding signal,ETV2,"1.02 fold enrichment (6-mer frequency, TF over GST control)"
same,binding signal,ELF3,"1.06 fold enrichment (6-mer frequency, TF over GST control)"
same,binding signal,ETV1,"1.05 fold enrichment (6-mer frequency, TF over GST control)"
same,binding signal,ERF,"1.08 fold enrichment (6-mer frequency, TF over GST control)"
same,binding signal,ETV3L,"1.16 fold enrichment (6-mer frequency, TF over GST control)"
same,binding signal,ETS2,"1.13 fold enrichment (6-mer frequency, TF over GST control)"
same,binding signal,SPDEF,"1.14 fold enrichment (6-mer frequency, TF over GST control)"
same,binding signal,ETV7,"1.06 fold enrichment (6-mer frequency, TF over GST control)"
same,binding signal,ETV3,"1.13 fold enrichment (6-mer frequency, TF over GST control)"
same,binding signal,ETV6,"1.07 fold enrichment (6-mer frequency, TF over GST control)"
